Screening results: PubChem BioAssay, National Center for Advancing Translational Sciences (NCATS)
BAZ2B block = inhibitors of human BAZ2B bromodomain. hit rate 4.4% among 360,000. AlphaScreen BAZ2B-H3K14Ac peptide displacement. Q9UIF8. Potency, µM (highest dose often 114 µM), without a hit: top-dose activity change, negative = inhibition, hits mostly inhibitors; note: % is set by controls: 0 for no effect and ±100 for the full control effect; nearly all actives have a fitted effect of over 60% in size
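BAZ2B 50 nM plus b-H3(5-23)K14Ac 50 nM, PBS pH 7.4/0.01% Tween-20, 30 min RT; compound added (max 110 uM), 30 min RT; streptavidin donor/Ni-chelate acceptor beads 10 ug/mL final, 20 min dark; AlphaScreen read.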
G9a inh = G9a (human) methyltransferase inhibition; Q96KQ7; G9a H3K9 monomethylation, AlphaScreen, 2 h; Potency, µM (doses to about 102 µM), for the others: top-dose activity, negative = inhibition, actives largely listed as inhibitors; hit rate 8.8% among 350,000; note: % is set by controls: 0 for no effect and ±100 for the full control effect; nearly all actives have a fitted effect of over 75% in size
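Quantitative HTS format: methyltransferase activity on a biotin-tagged H3K9 peptide is measured by AlphaScreen, using a rabbit anti-monomethyl-H3K9 antibody with streptavidin donor and anti-IgG acceptor beads. Final levels are 20 nM enzyme, 500 nM peptide, 20 uM SAM; 2 h RT.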
PLK1 PBD inh = blocks phosphopeptide binding to human PLK1 polo-box domain. Plk1 PBD binding of FITC phosphopeptide, fluorescence polarization. Potency, µM, for the others: max response, negative = inhibition, actives largely listed as inhibitors. hit rate 2.8% among 360,000; note: series mostly up to about 57 µM; % is set by controls: 0 for no effect and ±100 for the full control effect; nearly all actives have a fitted effect of over 65% in size
Target sequence (P53350 whole entry, looked up, the tested form may be a part): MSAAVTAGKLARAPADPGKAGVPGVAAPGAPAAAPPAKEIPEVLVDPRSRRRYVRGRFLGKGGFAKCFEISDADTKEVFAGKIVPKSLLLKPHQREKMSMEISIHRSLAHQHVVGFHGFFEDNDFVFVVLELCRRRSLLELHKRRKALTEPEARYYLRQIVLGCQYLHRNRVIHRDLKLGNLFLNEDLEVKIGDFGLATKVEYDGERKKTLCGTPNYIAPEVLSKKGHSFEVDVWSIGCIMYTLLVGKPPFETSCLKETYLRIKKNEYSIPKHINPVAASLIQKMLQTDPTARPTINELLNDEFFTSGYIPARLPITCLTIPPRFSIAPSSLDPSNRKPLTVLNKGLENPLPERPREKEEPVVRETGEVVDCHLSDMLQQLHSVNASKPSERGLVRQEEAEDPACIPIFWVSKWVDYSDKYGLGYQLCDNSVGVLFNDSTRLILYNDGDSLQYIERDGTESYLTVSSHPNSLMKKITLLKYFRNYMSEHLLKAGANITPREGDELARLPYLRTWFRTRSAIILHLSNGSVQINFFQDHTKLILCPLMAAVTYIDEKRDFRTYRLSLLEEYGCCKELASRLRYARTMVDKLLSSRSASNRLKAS
Sfp PPTase inh = blocks B. subtilis Sfp PPTase activity. Q9F4F7. Biochemical Sfp PPTase activity, qHTS. Potency, µM, inactives show largest response in the series, negative = inhibition, hits mostly inhibitors. hit rate 3.5% among 310,000;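 note: the enzyme is Sfp with the accession as filed and its product quenches rhodamine fluorescence; 0% = enzyme reaction without inhibitor and -100% = no enzyme wells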
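Sfp 15 nM + cpd, 15 min RT; start w/ rhodamine-CoA 5 uM, BHQ-2-YbbR 12.5 uM (final); 50 mM Hepes pH 7.6, 10 mM MgCl2, 0.01% NP-40, 0.01% BSA; read 525/598 nm at 0 and 30 min.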
HP1b chromo inh = blocks HP1-beta chromodomain binding to methylated histone tails; P83916; AlphaScreen HP1-beta / biotin-H3K9me3 peptide binding; Potency, µM (titrated, usually from 114 µM), for inactives: top-dose activity change, negative = inhibition, hits mostly inhibitors; hit rate 0.56% among 390,000; AID 540317; note: nearly all actives have a fitted effect of over 70% in size
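Compound inhibition of the preformed complex between 50 nM HP1-beta and 50 nM biotinylated H3K9me3 peptide was read by AlphaScreen. Buffer was PBS pH 7.4 with 0.01% Tween-20. Incubations ran 30 min at room temperature, with 10 ug/mL donor/acceptor beads.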
JMJD2A Tudor = blocks the human JMJD2A Tudor domain. hit rate 4.4% among 390,000. O75164. Potency, µM (doses to about 114 µM), inactives show top-dose activity change, negative = inhibition, actives largely listed as inhibitors. AlphaScreen JMJD2A-Tudor / H3K4me3 peptide binding. AID 504339; note: % is set by controls: 0 for no effect and ±100 for the full control effect; nearly all actives have a fitted effect of over 50% in size
* = called active by the depositor; ? = inconclusive; / = no result shown; [ ] = remark or other dose. Only some compounds are listed: those with a hit (about 12% of all), similar ones and a draw of the others. Calls come from the whole dose curve; as a rule, active = well fitted curve in the direction sought with a large enough effect; inconclusive = small, poorly fitted or top-dose-only effect, or another doubt; inactive = no such curve, though single readings can be large; an effect the other way counts as inactive or inconclusive. Potency is the fitted concentration of half-maximal effect.

SMILES	BAZ2B block	G9a inh	PLK1 PBD inh	Sfp PPTase inh	HP1b chromo inh	JMJD2A Tudor
O=C(NCC1CCCO1)C1CCCN(S(=O)(=O)c2ccc(Cl)cc2)C1 (stereo unspecified)	-1%	22%	-21%	11%	6%	-36%
COc1cccc(N2CCN(C(=O)C3CCN(S(=O)(=O)c4cccs4)CC3)CC2)c1	-17%	?	-9%	-13%	-11%	-18%
O=C(CCBr)N1CCN(C(=O)CCBr)CC1	/	-23%[2.33 µM]	/	-29%	/	/
Cc1cc(C)n2cc(CSc3nnnn3-c3ccccc3)nc2n1	-31%	-35%[59 µM]	-9%	4%	40%	-10%[57.1 µM]
COc1ccc(CN2C(=O)c3ccccc3C2=O)cc1C(=O)Nc1ccccc1N1CCOCC1	/	2%	-12%	10%	8%	?
CC(=O)Nc1cccc(C(=O)NC(C)c2ccc(-n3ccnc3)cc2)c1 (stereo unspecified)	?	45µM*	-4%	7%	11%	-14%
CCCn1c(=O)c2[nH]c(-c3ccc(OCC(=O)Nc4ccc(C(C)=O)cc4)cc3)nc2n(CCC)c1=O	/	/	/	5%	/	/
CCOC(=O)C1=C(COC(=O)COc2ccccc2C#N)NC(=O)NC1C (stereo unspecified)	0%	6%[2.33 µM]	4%	/	23%	8%
Cc1ccc(NS(=O)(=O)c2c(C)nc3sc(C)c(C)n3c2=O)cc1F	-27%	-9%[59 µM]	/	/	41%	-12%
Cc1ccccc1NC(=O)Nc1ccccc1C(N)=O	2%	-3%[59 µM]	27µM*	10%	-7%	-13%
CCN(C(=O)CSc1nnnn1C)C1CCS(=O)(=O)C1 (stereo unspecified)	3%	?	3%	/	43%	7%
CC1CCN(C(=O)c2cc3c(=O)n(C)c4cc(Cl)ccc4c3s2)CC1	/	30%[59 µM]	/	/	85%	-20%
COC(=O)c1sc2nc(-c3ccco3)ccc2c1N	-4%	?	?	8.9µM*	43%	-6%
COc1ccc(NC(=O)CSc2oc(-c3ccco3)nc2S(=O)(=O)c2ccc(Br)cc2)c(OC)c1	-10%	-27%[59 µM]	/	/	-14%	-22%
O=C(Cc1ccccc1)NC1CCN(C(=O)NCc2ccccc2)CC1	5%	15%[12.7 µM]	27µM*	21%	-15%	0%[11.4 µM]
Cc1sc2nc(C)n(/N=C/N(C)C)c(=O)c2c1C	-14%	1%[12.7 µM]	-13%	6%	-4%	-14%
COc1ccc(/C=N/NC(=O)c2ccccc2O)cc1Cn1cc([N+](=O)[O-])cn1	-4%	10%	-10%	-14%	29%	-6%[11.4 µM]
CC(=O)n1c2ccccc2c2nc3ccccc3nc21	37%	33%[0.501 µM]	-3%	13%	35%	0%
CN1CCN(C2=C(Cl)C(=O)c3ccccc3C2=O)CC1	/	/	9.5µM*	/	?	22µM*
Cc1ccc(Nc2c([N+](=O)[O-])ccc3c2=NC2(CCCCC2)N=3)cc1	3.5µM*	4.5µM*	-12%	6%	?	?
CC(=Nc1ccc(O)cc1)c1sc2ccccc2c1O	-35%	10µM*	32%	-16%	0%	-10%
Cc1ccc(NS(=O)(=O)c2cccc(C(=O)OCC(=O)NCc3ccco3)c2)cc1	56µM*	?	-9%	-22%	-15%	?
CCN(CC)CCN1CCn2c3c(c4cc(C)ccc42)CCCC31 (stereo unspecified)	?	?	?	-2%	6%	56µM*
Cc1c(S(=O)(=O)c2ccccn2)c(N)n(Cc2ccccc2Cl)c1C	?	/	-11%	-15%	10%	-31%
COc1ccc(NC(=O)C(C)n2nnc3sc(-c4ccccc4)cc3c2=O)cc1Cl (stereo unspecified)	-27%	2.8µM*	/	/	?	79µM*
O=C(O)CC(NCc1ccco1)C(=O)OCCCl (stereo unspecified)	?	7.9µM*	-7%	-46%	-3%	28µM*
